Among all 48,000 compounds or so, about 13,000 (27%) showed an effect of 50% or more. Some of the results follow.
These compounds were tested on Wolbachia pipientis (assay: Anti-Wolbachia Cell-Based Screen). Conditions: 5 µM.
Type: functional
Set-up: scale not given: in the data most compounds retested in dose-response had high values

SMILES | Percent Effect [%]
Cc1ccc2c(c1)C(NC(=O)C1CCN(S(C)(=O)=O)CC1)CC(C)(C)O2 (stereo unspecified) | 2.376
Cc1cc(C)n(CCCN(C)C(=O)[C@H]2CCCO2)n1 | -6.91
O=C1CCCN1CCCC(=O)N1CCCC(Cc2cccnc2)C1 (stereo unspecified) | 77.87
CCOCCCC(=O)Nc1c(-c2ccc(F)cc2)ncn1C | -11.11
CCN1C[C@@H]2[C@@H](OC)CCN(C(=O)c3cc(C)nn3CC)[C@@H]2C1.O=C(O)C(F)(F)F | -7.784
CCS(=O)(=O)c1ccccc1C(=O)NCC1Cc2ccccc2O1 (stereo unspecified) | -9.446
CC1(C)Cc2nc(C(C)(C)C)ncc2C(NC(=O)Cc2nnn[nH]2)C1 (stereo unspecified) | 84.56
O=C(NC1CC1)c1cc(Cl)ccc1-n1cnnn1 | 2.892
Cc1noc([C@H]2C[C@H]3OCC[C@H]3N(C3CCC3)C2)n1.O=C(O)C(F)(F)F | 110.4
CN(C)c1nccc(N(C)Cc2nc3ccccc3n2C)n1 | -8.65
CCOc1ccc(C(=O)N2CCCC2c2cnn(C)c2)cn1 (stereo unspecified) | 110.2
Cc1noc(C)c1CNC(=O)c1ccc(NC2CC2)nc1 | 4.161
COc1cc(C(=O)N2CCO[C@H]3[C@H](OCC4CC4)CC[C@@H]32)ccc1F | 35.93
Cc1n[nH]c(CN2CCN(Cc3ccccc3)[C@@H]3CS(=O)(=O)C[C@@H]32)n1 | -3.3
CC(C)(C)c1nnc(CSc2ccccn2)o1 | 4.822
CC(C)NC(=O)[C@@H]1Cc2[nH]cnc2CN1CCCc1ccccc1 | -2.135
Cc1nc(C)n(CC2CCCCN2Cc2ncc(C(C)(C)C)o2)n1 (stereo unspecified) | 8.215
Cc1nnc(NCc2cccnc2N(C)C)c(C#N)c1C | -6.334
COc1ccc(CN(C)c2ccc(-c3nccn3C)nn2)cc1OC | -9.583
CCc1nc(C)c([C@H]2CN(C)C[C@@H]2C(=O)Nc2cccc3cn[nH]c23)[nH]1 | -9.056
O=C1NCC2(CCCN(Cc3ccccc3OCCO)C2)O1 (stereo unspecified) | -12.98
Cn1nccc1CN1CCCC(COc2ccccc2F)C1 (stereo unspecified) | 162.8
COc1cccc(S(=O)(=O)NC(=O)COC2CCCCC2)c1 | 79.48
CCc1ncc(C(=O)N2CCOCC2c2c(C)n[nH]c2C)s1 (stereo unspecified) | 6.424
CN1CCOC(CNCc2cccc(OCc3ccccn3)c2)C1 (stereo unspecified) | -19.83
CN(CC(=O)Nc1ccccc1C(=O)NC1CC1)Cc1ccccc1Cl | 6.232

SMILES | Percent Effect [%]
O=C(O)C(F)(F)F.O=C1COC2(CCN(c3ccccn3)CC2)CN1 | -3.085
Cc1cc(C)nc(N2CCC(c3cccc(CCC(=O)O)n3)CC2)n1 | 80.96
Cc1cc(F)ccc1NCC(=O)NCC(F)(F)F | 8.632
c1cnnc(NCC2CN(CCn3cccn3)CCO2)c1 (stereo unspecified) | -18.13
CC(C)N1CC(NC(=O)c2ccc(Cl)s2)CC1=O (stereo unspecified) | 98.39
CCc1nccn1CC(=O)N1C[C@H]2CC[C@@H]1CN(c1ncccn1)C2 | 11.21
CN(C)C(=O)NCc1nnc2n1CCN(Cc1ccsc1)C2 | 3.865
CCN1CCN(C(=O)c2scnc2C)CC1 | 114.5
CCc1nnc(CN2CCN(C(C)=O)CC2)o1 | -9.857
COCC(C)NC(=O)CCCn1cnc2ccccc2c1=O (stereo unspecified) | 133.1
Cc1nc(C)n(CC2CCCN(CCc3ccccn3)C2)n1 (stereo unspecified) | -0.6255
CN1CCCN(C(=O)c2nc3c(n2C)CCN(c2ncccn2)C3)CC1 | 6.305
CC(NC(=O)NCCCOc1ccccc1F)c1nncn1C (stereo unspecified) | 6.488
COc1ccc(-c2noc(C3CC(C(C)C)=NO3)n2)cc1 (stereo unspecified) | -24.09
COCCC(=O)N1CCc2cc(Cl)cc(Cl)c2C1 | -13.08
COc1c(C2CCCN2C(=O)c2cc(C3CC3)on2)c(C)nn1C (stereo unspecified) | -11.04
CCC(=O)Nc1cccc(OCC(=O)N[C@@H]2C[C@H]3CC[C@@H]2C3)c1 | 110
Cc1ccc(CNC(=O)Nc2nncs2)cn1 | 108.3
COc1ccnc(N2CCCN(Cc3ncc(C(C)C)o3)CC2)n1 | -1.774
CC(C(=O)N1CCc2sccc2C1)N1CCC(S(N)(=O)=O)CC1 (stereo unspecified) | 4.951
CNc1nc(CNC(=O)Nc2cccc(COCCOC(C)C)c2)cs1 | -6.236
CCc1nc(C)c(-c2nccn2CC2CC(=O)N(CC)C2)[nH]1 (stereo unspecified) | -26.8
COc1cc(C)ccc1C(=O)N1CCC2(CCC(=O)N(C(C)C)C2)CC1 | -6.21
CN(C)CCOc1ccccc1N1CCN(C(=O)c2ccoc2)CC1 | -4.916
COc1nn(C)cc1C(=O)NCC(=O)NCc1cccnc1 | -2.836
CNC(=O)CCN(C)c1nc(-c2ccncc2)nc2c1CCNC2 | 97.6

SMILES | Percent Effect [%]
Cc1nccn1CCN(C)c1nc(-c2ccc(Cl)cc2)nc2c1CNC2 | -50.51
CCc1ccc(NC(=O)c2cnc(N3CCN(C)CC3)nc2C)cc1 | 0.5656
CC(C)CC(C)(CNC(=O)c1cnccn1)NC(=O)c1cnccn1 (stereo unspecified) | 15.43
Cc1nc2c(c(NC(C)C)n1)CCN(C(=O)c1cc[nH]n1)CC2.O=C(O)C(F)(F)F | -4.947
O=C(NC1CCCN(c2ccccc2Cl)C1)c1c[nH]nn1 (stereo unspecified) | 87
O=C(O)C(F)(F)F.O=S(=O)(C1CC1)N1CCO[C@@H]2CN(Cc3cccs3)C[C@@H]2C1 | 3.839
O=C(O)COc1ccc(CN2CCCC(CCc3ccccc3)C2)cc1 (stereo unspecified) | 98.9
CC(C)c1nsc(N2CCc3sccc3C2)n1 | -3.315
O=C(NC1CCN(C2CC2)CC1)c1[nH]nc(C2CC2)c1Cl | 0.5841
COCCc1noc(Cn2c(=O)[nH]c3ccccc32)n1 | 95.59
O=C1CN(c2ccc(CNC(=O)NCc3ccoc3)cc2)CCN1 | 94.29
Cc1ccc(N2N=C(C(=O)NCC3CC3)S(=O)(=O)c3cccnc32)cc1 | 113.2
CCc1noc(CNc2ccc(F)cc2OCC2CC2)n1 | -5.752
Cc1cc(C(=O)N2CCN(Cc3ccco3)C(CCO)C2)cc(=O)[nH]1 (stereo unspecified) | -4.439
COCC1CN(C(=O)CC2Cc3ccccc3C2)Cc2c1cnn2C (stereo unspecified) | -1.669
CSC(C)C(=O)NCCCc1cc(N)n(-c2ccccc2)n1 (stereo unspecified) | 6.591
CCc1noc(C(C)N2CCN(c3ncnc4sccc34)CC2)n1 (stereo unspecified) | -87.61
Cc1ccc(C(=O)N2CCc3c(CNS(C)(=O)=O)cncc3C2)o1.Cl | -12.96
Cc1cc(C2CCCN(CCc3ccccn3)C2)n[nH]1 (stereo unspecified) | -3.98
CCc1nc(C)c(C(=O)N2CCCC(c3noc(C)n3)C2)s1 (stereo unspecified) | -3.627
CCc1nc(CSCc2csc(CS(C)(=O)=O)n2)cs1 | 115
Fc1ccc(OC2CCN(CCn3cncn3)CC2)cc1 | 1.97
Cc1ccc(CC(=O)Nc2ccc(CS(C)(=O)=O)c(F)c2)cc1 | -3.383
CN(C)C(C(=O)N1CC(c2ccccn2)C1)c1cccc(F)c1 (stereo unspecified) | 0.3934
COC(=O)[C@@H]1Cc2ncn(C)c2CN1S(=O)(=O)c1ccc(OC)cc1 | 2.654
CCCc1noc(CNc2cc(C[S+](C)[O-])ccc2Cl)n1 (stereo unspecified) | -7.446

SMILES | Percent Effect [%]
N#Cc1cc(F)ccc1NCC1CCN(S(=O)(=O)C(F)F)CC1 | -12.01
COC1CCCN(C(=O)NCC(F)F)C1 (stereo unspecified) | -0.267
Cc1cnc(CN2CCC(N(C)Cc3nnc(C)n3C)C2)cn1 (stereo unspecified) | 0.1518
Cn1c(CN2CCOC[C@H]2c2nc(C(C)(C)C)co2)nc2ccccc21 | -2.257
Cc1cccc(-n2nc(CC(C)C)nc2[C@H](C)O)c1 | -4.735
CCc1nnc2n1CCN(C(=O)c1cnn(C)c1C1CC1)C2 | 0.7265
O=C(NCc1ccccc1)NCC1CCN(Cc2ccsc2)CC1 | 116.2
CCOC(CC)C(=O)NCc1ccnc(Oc2ccc(F)cc2)c1 (stereo unspecified) | -12.82
COC(=O)NCC(=O)N(C)CC1Cc2ccccc2CN1C (stereo unspecified) | -16.07
COC[C@@H]1CCC[C@]12CN(S(=O)(=O)c1cn(C)cn1)CCO2 | 112.9
Cc1nnc(NCc2cccc(OCc3ccccn3)c2)c(C#N)c1C | 115.9
Cc1csc(Nc2nccnc2C2CCCN2S(C)(=O)=O)n1 (stereo unspecified) | 47.35
CCc1noc(CN(CCc2ccccc2)C2CCN(C)CC2)n1 | 1.802
Cc1nn(C)c2nc(-c3ccccn3)nc(NCCC3CCCN3C)c12 (stereo unspecified) | -7.173
COCCN(C)CC1CCCN1S(=O)(=O)Cc1ccccc1F (stereo unspecified) | 4.481
COCC(=O)NCc1cccnc1-n1cnc2ccccc21 | 13.4
N#Cc1ccc(N2CCCC3(CCN(c4cncnc4)C3=O)C2)nc1.O=C(O)C(F)(F)F (stereo unspecified) | 104
COc1cccc(-c2cnc3n2CCC32CCN(C(C)=O)CC2)c1 | 0.6434
C[C@@H]1CN(Cc2nc(C(N)=O)no2)CC[C@@]1(O)C1CCOCC1 | -5.887
CCc1nc(CC)n(CC(=O)NCc2cccc(C)c2)n1 | 86.53
CNC(=O)[C@@H]1COC[C@H]2CN(C(=O)c3ccc(C)c(C)c3)C[C@H]21 | -0.6496
Cc1ccc(C(=O)NCCS(=O)(=O)Cc2ccccc2)c(=O)[nH]1 | -6.765
CC(C)Oc1ccc(CN2CCCC(N3CCCC3)C2)cc1CO (stereo unspecified) | -11.2

Reference: ChEMBL document CHEMBL3988442, “University of Dundee, Small-Polar-MMV Screening Library” (2021)
